# Data taken from PubChem BioAssay AID1321 (The Scripps Research Institute Molecular Screening Center, 2008).
# Hit rate of the full screen: of about 220,000 compounds, about 2,600 (1.2%) were called active. Only a selection was taken, and actives are over-represented in it overall. Unmarked numbers belong to inactive results.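 Rule for the calls: active = activation above the mean of all tested compounds plus 3 SD, set per screening run (cut at about 8.8% in these data); inactive = the rest.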
# Target: Wee1-like protein kinase (Homo sapiens) (UniProt P30291)
# Experiment: compounds stabilizing Wee1-luciferase fusion – cell-based, HeLa, Wee1K328M-luciferase, luminescence, primary screen (AID 1321);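 note: cells exposed to compound for 20 h before luminescence read; 0% = DMSO alone and 100% = MG132 at 30 µM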
# Conditions: HeLa Luc-Wee1K328M stability, at 5 µM, hits give high values, 100% = proteasome inhibitor MG132 effect
row,SMILES,reporter increase
1,CC(C)(C)C(=O)Cn1c(NCCO)nc2ccccc21,-0.8%
2,O=C(Cn1cnc2ccccc2c1=O)Nc1cccc(S(=O)(=O)N2CCCCC2)c1,-0.22%
3,Cc1cccc(NC(=O)Nc2ccc3c(c2)OCO3)n1,5.09%
4,Cc1ccccc1NC(=O)Nc1ccccc1N1CCCCC1,2.91%
5,COc1ccc(CCNC(=O)C(=O)NCC2CCNCC2)cc1OC,-1.92%
6,CCCCCC(=O)Nc1ccc2oc(-c3ccncc3)nc2c1,-0.09%
7,O=C(NN1C(=O)C2C(C1=O)C1C=CC2C12CC2)c1ccccc1Cl (stereo unspecified),1.5%
8,CCOC(=O)N1CCN(c2c(NCCN3CCN(c4ccccc4F)CC3)c(=O)c2=O)CC1,-1.76%
9,O=C(CSc1ccc(/C=N/NC(=O)c2cccc(F)c2)o1)Nc1ccccc1,9.46% (active)
10,CC(C)c1ccc(NC(=S)NC2CC3C=CC2C3)cc1 (stereo unspecified),18.5% (active)
11,O=C(CCl)Nc1ccc(Sc2ccc(NC(=O)CCl)cc2)cc1,-0.49%
12,COc1ccc(-c2cc(C(=O)NCCCn3ccnc3)no2)cc1,-0.75%
13,CCOc1ccccc1NC(=O)C1CCN(S(=O)(=O)c2c(C)nn(C)c2C)CC1,-1.78%
14,O=C(NNc1ccccc1Cl)C(O)(c1cccc(C(F)(F)F)c1)c1cccc(C(F)(F)F)c1,16.5% (active)
15,COc1ccc(C(=O)N/N=C(\C)CC(=O)Nc2ccc(Cl)cn2)cc1,0.12%
16,CCOc1ccc(NC(=S)NC(=O)/C=C/c2ccc(OC)cc2)c([N+](=O)[O-])c1,9.57% (active)
17,CN(CCC1CCOCC1)Cc1cn[nH]c1-c1ccc(-c2ccccc2)cc1,-2.58%
18,S=c1[nH]nc(-c2cccs2)n1/N=C/c1cn(-c2ccccc2)nc1-c1ccc(Cl)cc1,-0.32%
19,Cn1c2ccccc2c2cc(/C=C(\NC(=O)c3ccccc3)C(=O)NCC(=O)O)ccc21,-0.33%
20,COC(=O)c1cc2c(N)c(C(=O)c3ccc(Cl)cc3)sc2nc1C(OC)OC,-2.57%
21,COC(=O)C1=C(N)Oc2cc(C)[nH]c(=O)c2C1c1ccc(Cl)cc1 (stereo unspecified),-0.92%
22,NC1=NC(=O)C(Cc2cccc(Cl)c2)S1 (stereo unspecified),-3.99%
23,O=C(NCC1CCCO1)c1ccccc1-c1nc(-c2ccccc2Cl)no1 (stereo unspecified),-0.52%
24,CCCC(=O)N(CCc1ccccc1)Cc1nc2ccccc2c(=O)[nH]1,-2.77%
25,COC(=O)c1cccc([N+](=O)[O-])c1CS(=O)(=O)c1ccc(C)cc1,1.24%
26,Cn1c(=O)c(=O)n(C)c2cc(S(=O)(=O)NCCN3CCN(c4ccccc4F)CC3)ccc21,3.58%
